Inconclusive results are not listed. A number with no mark means an inactive call. Activity calls are given as the source filed them. Calls come from the whole dose curve; as a rule, active = well fitted inhibition curve with a large enough effect; inconclusive = small, poorly fitted or top-dose-only effect; inactive = no such curve, though single readings can be large or run the other way.
What follows are molecules tested against Dual specificity protein kinase CLK2 (Homo sapiens) (UniProt P49760) (assay: Reaction Biology data for inhibitors of CLK2: Probe SAR). Conditions: Reaction Biology CLK2 kinase assay, 10 uM ATP; series mostly up to 10 µM; activity change, negative = inhibition: at the top concentration.
Description: Alternative splicing of pre-mRNAs plays a major role in the regulation of eukaryotic gene expression. Alternative splicing is now thought to be one of the primary reasons for the complexity of higher organisms leading to an average of three protein isoforms per gene. Aberrant splicing can lead to a number of diseases and is known to play a role in rare genetic diseases such as progeria syndrome. Hutchinson-Gilford Progeria Syndrome (HGPS) is a pediatric premature aging disease caused by a spontaneous mutation in the lamin A/C (LMNA) gene due to a single point mutation in the lamin A gene effecting 1 in 4 million people. To identify both specific splicing modulators of the lamin A gene as well as general splicing modulators, a cell-based HTS assay was developed using a minigene reporter system (AIDs, 1459 & 1487). […] This AID summarizes the characterization of lead compounds in Clk2. NIH Molecular Libraries Probe Production Centers Network [MLPCN] NIH Chemical Genomics Center [NCGC] MLPCN Grant: MH084827 Assay Submitter (PI): Tom Misteli
Compound IC50s were determined at Reaction Biology (http://www.reactionbiology.com) with ten concentration points starting at 10 uM in the assay using a 3-fold dilution series. The control compound staurosporine was also tested in the 10-dose IC50 mode with the same 3-fold serial dilution, again starting at 10 uM. All kinase reactions were performed using 10 uM ATP in the assay. 100% activity was taken from kinase reactions with DMSO alone (the vehicle used for compound stock solutions).

Sequence of Dual specificity protein kinase CLK2 (Homo sapiens) (P49760 whole entry, looked up, canonical isoform): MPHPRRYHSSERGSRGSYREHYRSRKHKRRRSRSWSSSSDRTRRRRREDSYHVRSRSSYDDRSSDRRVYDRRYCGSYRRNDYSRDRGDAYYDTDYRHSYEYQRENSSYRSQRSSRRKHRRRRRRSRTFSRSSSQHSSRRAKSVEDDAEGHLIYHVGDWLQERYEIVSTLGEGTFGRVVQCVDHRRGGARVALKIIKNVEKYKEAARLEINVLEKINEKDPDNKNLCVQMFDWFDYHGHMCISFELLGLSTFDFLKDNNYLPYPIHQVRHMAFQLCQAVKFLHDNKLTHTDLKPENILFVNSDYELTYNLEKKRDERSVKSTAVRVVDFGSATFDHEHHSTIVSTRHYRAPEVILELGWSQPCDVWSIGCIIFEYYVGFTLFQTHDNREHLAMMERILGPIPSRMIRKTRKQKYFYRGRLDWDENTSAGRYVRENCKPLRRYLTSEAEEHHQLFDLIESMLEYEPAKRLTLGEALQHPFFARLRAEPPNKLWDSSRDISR

| SMILES | Potency | activity change, negative = inhibition |
| --- | --- | --- |
| Brc1cc(Br)cc(CNc2nccc(-c3ccc4c(c3)OCO4)n2)c1 | 0.0414 µM (active) |  |
| c1cncc(CNc2ccnc(-c3ccc4cn[nH]c4c3)n2)c1 | 1.9 µM (active) |  |
| COc1cccc(-c2ccnc(NCc3ccc(Cl)c(Cl)c3)n2)c1 |  | -45.2% |
| c1cncc(CNc2nccc(-c3ccc4[nH]ncc4c3)n2)c1 | 0.462 µM (active) |  |
| Clc1ccc(CNc2nccc(-c3ccc4[nH]ncc4c3)n2)cc1Cl | 0.19 µM (active) |  |
| c1cncc(CNc2ncncc2-c2ccc3c(c2)OCO3)c1 |  | -42.4% |
| Cc1c(-c2ccnc(NCc3cccnc3)n2)sc(=O)n1C | 0.576 µM (active) |  |
| c1nc(NCC2CCCO2)c2cc(-c3ccc4c(c3)OCO4)ccc2n1 (stereo unspecified) | 0.358 µM (active) |  |
| Clc1cc(Cl)cc(CNc2ncncc2-c2ccc3c(c2)OCO3)c1 | 0.231 µM (active) |  |
| O=[N+]([O-])c1cc(Nc2nccc(-c3ccc4c(c3)OCO4)n2)cc(C(F)(F)F)c1 | 0.0398 µM (active) |  |
| Clc1cc(Cl)cc(CNc2nccc(-c3ccc4c(c3)OCO4)n2)c1 | 0.0234 µM (active) |  |
| Cc1c(-c2ccnc(NCc3ccc(Cl)cc3)n2)sc(=O)n1C | 0.7 µM (active) |  |
| Clc1ccc(CNc2ccnc(-c3ccc4c(c3)OCO4)n2)cc1Cl |  | -27.8% |
| c1cncc(CNc2nccc(-c3ccc4c(c3)OCO4)n2)c1 | 0.0598 µM (active) |  |
| Cc1nc(CNc2ncnc3ccc(-c4ccc5c(c4)OCO5)cc23)cs1 | 0.187 µM (active) |  |
| Brc1ccc(CNc2nccc(-c3ccc4c(c3)OCO4)n2)cc1Br | 0.0296 µM (active) |  |

| SMILES | Potency | activity change, negative = inhibition |
| --- | --- | --- |
| COc1cccc(-c2ccnc(NCc3ccc(Cl)cc3)n2)c1 |  | -39.2% |
| COc1ccc(-c2ccnc(NCc3ccc(Cl)cc3)n2)cc1 | 1.09 µM (active) |  |
| Clc1ccc(CNc2nccc(-c3ccc4cn[nH]c4c3)n2)cc1Cl | 0.429 µM (active) |  |
| FC(F)(F)c1cccc(Nc2nccc(-c3ccc4c(c3)OCO4)n2)c1 | 0.0521 µM (active) |  |
| Clc1ccc(CNc2nccc(-c3ccc4c(c3)OCCO4)n2)cc1Cl | 0.0391 µM (active) |  |
| COc1ccc(-c2ccnc(NCc3ccc(Cl)c(Cl)c3)n2)cc1OC |  | -20.3% |
| Clc1ccc(Nc2nccc(-c3ccc4c(c3)OCO4)n2)cc1 |  | -45% |
| Clc1ccc(CNc2ncncc2-c2ccc3c(c2)OCO3)cc1Cl | 1.56 µM (active) |  |
| Cc1nc(CN(C)c2ncnc3ccc(-c4ccc5c(c4)OCO5)cc23)cs1 | 0.0448 µM (active) |  |
| c1cncc(CNc2ccnc(-c3ccc4[nH]ncc4c3)n2)c1 | 0.665 µM (active) |  |
| COc1ccc(-c2ccnc(NCc3ccc(Cl)c(Cl)c3)n2)cc1 | 0.409 µM (active) |  |
| c1cc(-c2ccc3c(c2)OCO3)nc(Nc2ccc3c(c2)OCO3)n1 | 0.259 µM (active) |  |
| Clc1ccc(CNc2nccc(-c3ccc4c(c3)OCO4)n2)cc1Cl | 0.0204 µM (active) |  |
| Cc1nc(CN(C)c2ncnc3ccc(-c4ccc5[nH]ncc5c4)cc23)cs1 | 0.16 µM (active) |  |
| FC(F)(F)c1cc(Br)cc(Nc2nccc(-c3ccc4c(c3)OCO4)n2)c1 | 0.344 µM (active) |  |
